Values joined by “and” are separate entries in the source; they are usually repeats but may differ in a detail not shown here. Identical values can stand only once. Records with an inconclusive call do not appear. A call without a number means that no potency is given here. More than one record can exist for a structure, and the calls need not agree. Active and inactive are the calls of the source. Calls follow the shape of the dose curve; as a rule, active = well fitted curve in the direction sought with a large enough effect; inconclusive = small, poorly fitted or top-dose-only effect, or another doubt; inactive = no such curve, though single readings can be large; an effect the other way counts as inactive or inconclusive.
Potency is read from the fitted curve at half-maximal effect.

One assay deals with Papain (Carica papaya) (UniProt P00784). Nature of the assay: Primary qHTS assay for inhibitors of the protease papain (AID 1645873).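 Also: papain turnover of Z-FR-AMC read as the AMC fluorescence gain over 10 min.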 The settings on record: papain Z-FR-AMC cleavage, AMC fluorescence; series mostly up to 49.8 µM. For orientation: qHTS replaces the single test concentration by a dilution series.
Papain (Carica papaya), sequence (P00784 whole entry, looked up): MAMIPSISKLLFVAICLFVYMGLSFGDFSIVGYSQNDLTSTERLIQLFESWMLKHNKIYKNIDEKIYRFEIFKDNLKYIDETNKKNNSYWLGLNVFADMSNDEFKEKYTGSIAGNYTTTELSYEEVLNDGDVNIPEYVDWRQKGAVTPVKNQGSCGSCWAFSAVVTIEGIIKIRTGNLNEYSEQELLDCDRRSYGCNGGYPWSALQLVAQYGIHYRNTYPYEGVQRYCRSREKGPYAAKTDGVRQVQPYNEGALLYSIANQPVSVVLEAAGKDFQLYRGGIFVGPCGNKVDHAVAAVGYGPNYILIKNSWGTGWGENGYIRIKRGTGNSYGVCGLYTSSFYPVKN
In the case of `Cn1cnc([N+](=O)[O-])c1Sc1ncnc2nc[nH]c12`, the Potency result is “inactive”.
The same measure, in the same setting: the same measure for `CCCc1nn(C)c2c(=O)[nH]c(-c3cc(S(=O)(=O)N4CCN(C)CC4)ccc3OCC)nc12`: “inactive”.
Still for that read-out and setting: the same measure for `CC(C)(C)NCC(O)c1ccc(O)c(CO)c1` (stereo not drawn): “inactive”; for `O=c1[nH]cnc2[nH]ncc12`: “inactive”; for `O=C1CCC(N2C(=O)c3ccccc3C2=O)C(=O)N1` (stereo not drawn): “inactive”.
Regarding `CC(=O)Oc1ccccc1C(=O)O`, the Potency entry was “inactive”.
On the same count and under the same terms, the same measure for `OC(CCN1CCCCC1)(c1ccccc1)C1CC2C=CC1C2` (stereo not drawn): “inactive”; for `CNC[C@H](O)c1cccc(O)c1`: “inactive”; for `CCc1cncnc1N1CCN(Cc2nc3ccc(C(F)(F)F)cc3[nH]2)CC1`: “inactive”.
The same measure, in the same setting: the entry for `c1ccc([C@H]2CN3CCSC3=N2)cc1` is “inactive”.
On the same count and under the same terms, the same measure for `O=C1CCc2cc(OCCCCc3nnnn3C3CCCCC3)ccc2N1`: “inactive”; for `CC(C)NCC(O)COc1ccc(COCCOC(C)C)cc1` (stereo not drawn): “inactive”; for `CC(C[N+](C)(C)C)OC(N)=O` (stereo not drawn): “inactive”.
Consider `CCCC(CCC)C(=O)O`, for which the Potency result is “inactive”.
Same read-out and setting: the entry for `N=c1nc(N2CCCCC2)cc(N)n1O` is “inactive”; for `CCn1cc(C(=O)O)c(=O)c2cc(F)c(N3CCNC(C)C3)c(F)c21` (stereo not drawn) it is 15.8 µM (active); for `Nc1nc2c(ncn2COCCO)c(=O)[nH]1` it is “inactive”.
Still for that read-out and setting: the entry for `N[C@@H]1CONC1=O` is “inactive”; for `NC(=O)c1cnccn1` it is “inactive”; for `NC(N)=NC(=O)c1nc(Cl)c(N)nc1N` it is 28.2 µM (active).
On the same count and under the same terms, the same measure for `NCCc1ccc(O)c(O)c1`: “inactive”; for `OC(CN1CCC(Cc2ccc(F)cc2)CC1)c1ccc(Cl)cc1` (stereo not drawn): “inactive”; for `C[C@]12CCC(=O)C=C1CC[C@@H]1[C@@H]2[C@@H](O)C[C@@]2(C)[C@H]1CC[C@]2(O)C(=O)CO`: “inactive”.
Turning to `Cc1ccc(N(CC2=NCCN2)c2cccc(O)c2)cc1`, the Potency entry is “inactive”.
For the molecule `Cc1[nH]c(=O)c(C#N)cc1-c1ccncc1`, the Potency entry was “inactive”.
On the same count and under the same terms, the same measure for `CS(=O)(=O)c1cccc(CNc2nc(Nc3ccc4c(c3)CCC(=O)N4)ncc2C(F)(F)F)c1`: “inactive”.

System in another assay: not listed separately
Description: Primary qHTS for inhibitors of nuclear receptor binding SET domain protein 2 (NSD2) in an isogenic RCH-ACV NSD2 p.E1099K mutant (9B) (AID 1645876). Also: nearly all actives have a fitted effect of over 70% in size. Particulars: RCH-ACV NSD2 E1099K (9B) viability, CellTiter-Glo, 72 h; series mostly up to 44.9 µM.
On to `Cn1cnc([N+](=O)[O-])c1Sc1ncnc2nc[nH]c12`, for which the Potency was 959 nM (active) and 1.19 µM (active) and 4.17 µM (active).
Still for that read-out and setting: the same measure for `CCCc1nn(C)c2c(=O)[nH]c(-c3cc(S(=O)(=O)N4CCN(C)CC4)ccc3OCC)nc12`: “inactive”; for `CC(C)(C)NCC(O)c1ccc(O)c(CO)c1` (stereo not drawn): “inactive”; for `O=c1[nH]cnc2[nH]ncc12`: “inactive”.
For `C#Cc1cccc(Nc2ncnc3cc(OCCOC)c(OCCOC)cc23)c1`, the Potency was 8.41 µM (active).
Same read-out and setting: the same measure for `S=C(NCc1ccc2c(c1)OCO2)N1CCN(c2ncnc3c2oc2ccccc23)CC1`: 13.2 µM (active).
Same read-out and setting: the entry for `O=C1CCC(N2C(=O)c3ccccc3C2=O)C(=O)N1` (stereo not drawn) is “inactive”; for `CC(c1cc2ccccc2s1)N(O)C(N)=O` (stereo not drawn) it is “inactive”.
On the same count and under the same terms, the entry for `CC(=O)Oc1ccccc1C(=O)O` is “inactive”; for `OC(CCN1CCCCC1)(c1ccccc1)C1CC2C=CC1C2` (stereo not drawn) it is “inactive”; for `Clc1ccc(Nc2nnc(Cc3ccncc3)c3ccccc23)cc1` it is 15 µM (active) and 9.34 µM (active).
With `CNC[C@H](O)c1cccc(O)c1`, the Potency entry was “inactive”.
On the same count and under the same terms, the entry for `c1ccc([C@H]2CN3CCSC3=N2)cc1` is “inactive”; for `O=C1CCc2cc(OCCCCc3nnnn3C3CCCCC3)ccc2N1` it is “inactive”; for `CC(C)NCC(O)COc1ccc(COCCOC(C)C)cc1` (stereo not drawn) it is “inactive”.
`CC(C[N+](C)(C)C)OC(N)=O` (stereo not drawn): the Potency result was “inactive”.
On the same count and under the same terms, the same measure for `CCCC(CCC)C(=O)O`: “inactive”; for `N=c1nc(N2CCCCC2)cc(N)n1O`: “inactive”; for `CCn1cc(C(=O)O)c(=O)c2cc(F)c(N3CCNC(C)C3)c(F)c21` (stereo not drawn): “inactive”.
As for `Nc1nc2c(ncn2COCCO)c(=O)[nH]1`, the Potency result is “inactive”.
Still for that read-out and setting: the entry for `N[C@@H]1CONC1=O` is “inactive”.
Still for that read-out and setting: the same measure for `NC(=O)c1cnccn1`: “inactive”.
The same measure, in the same setting: the entry for `NCCc1ccc(O)c(O)c1` is “inactive and 23.5 µM (active)”; for `OC(CN1CCC(Cc2ccc(F)cc2)CC1)c1ccc(Cl)cc1` (stereo not drawn) it is “inactive”.
Consider `C[C@]12CCC(=O)C=C1CC[C@@H]1[C@@H]2[C@@H](O)C[C@@]2(C)[C@H]1CC[C@]2(O)C(=O)CO`, for which the Potency result is “inactive”.
Same read-out and setting: the entry for `Cc1ccc(N(CC2=NCCN2)c2cccc(O)c2)cc1` is “inactive”; for `Cc1[nH]c(=O)c(C#N)cc1-c1ccncc1` it is “inactive”.
As to `CS(=O)(=O)c1cccc(CNc2nc(Nc3ccc4c(c3)CCC(=O)N4)ncc2C(F)(F)F)c1`, the Potency was 3.32 µM (active).

System in another assay: not listed separately
Nature of the assay: Primary qHTS for inhibitors of nuclear receptor binding SET domain protein 2 (NSD2) in an RCH-ACV wild type WT cells (2C) (AID 1645877). Also: nearly all actives have a fitted effect of over 70% in size. The settings on record: RCH-ACV (leukaemia line) NSD2 WT (2C) viability, CellTiter-Glo, 72 h; series mostly up to 44.9 µM.
For `Cn1cnc([N+](=O)[O-])c1Sc1ncnc2nc[nH]c12`, the Potency is 1.35 µM (active) and 944 nM (active) and 3.72 µM (active).
On to `O=c1[nH]cnc2[nH]ncc12`, for which the Potency entry is “inactive”.
Still for that read-out and setting: the same measure for `CC(c1cc2ccccc2s1)N(O)C(N)=O` (stereo not drawn): “inactive”; for `CC(=O)Oc1ccccc1C(=O)O`: “inactive”.
On the same count and under the same terms, the entry for `OC(CCN1CCCCC1)(c1ccccc1)C1CC2C=CC1C2` (stereo not drawn) is “inactive”; for `Clc1ccc(Nc2nnc(Cc3ccncc3)c3ccccc23)cc1` it is 13.3 µM (active) and 8.33 µM (active); for `CNC[C@H](O)c1cccc(O)c1` it is “inactive”.
On the same count and under the same terms, the same measure for `c1ccc([C@H]2CN3CCSC3=N2)cc1`: “inactive”; for `O=C1CCc2cc(OCCCCc3nnnn3C3CCCCC3)ccc2N1`: 21.1 µM (active); for `CC(C)NCC(O)COc1ccc(COCCOC(C)C)cc1` (stereo not drawn): “inactive”.
With `CCCC(CCC)C(=O)O`, the Potency result was “inactive”.
Same read-out and setting: the same measure for `N=c1nc(N2CCCCC2)cc(N)n1O`: “inactive”; for `CCn1cc(C(=O)O)c(=O)c2cc(F)c(N3CCNC(C)C3)c(F)c21` (stereo not drawn): “inactive”.
For the molecule `Nc1nc2c(ncn2COCCO)c(=O)[nH]1`, the Potency entry was “inactive”.
As to `N[C@@H]1CONC1=O`, the Potency result was “inactive”.
Take `NC(=O)c1cnccn1`: the Potency result is “inactive”.
Consider `NCCc1ccc(O)c(O)c1`, for which the Potency result is “inactive”.
With `OC(CN1CCC(Cc2ccc(F)cc2)CC1)c1ccc(Cl)cc1` (stereo not drawn), the Potency result is “inactive”.
Same read-out and setting: the same measure for `CS(=O)(=O)c1cccc(CNc2nc(Nc3ccc4c(c3)CCC(=O)N4)ncc2C(F)(F)F)c1`: 3.32 µM (active).
